PubChem BioAssay AID1030 (National Center for Advancing Translational Sciences (NCATS), 2008)
Several values for one entry are separate records, joined by “and”; a condition that tells them apart may be missing. Identical values can stand only once. Screen size: about 220,000 compounds; about 16,000 (7.3%) were called active. Where a call stands in place of a potency, no number is given. Another 25% or so got no clear call; they are omitted. Calls come from the whole dose curve; as a rule, active = well fitted inhibition curve with a large enough effect (not every such curve was filed as active); inconclusive = small, poorly fitted or top-dose-only effect, or another doubt; inactive = no such curve, though single readings can be large or run the other way. This excerpt belongs to a sample that is enriched for actives. Where a structure was tested more than once in an assay, its records may differ in their call.

These compounds were tested against Aldehyde dehydrogenase 1A1 (Homo sapiens) (UniProt P00352) (assay: qHTS Assay for Inhibitors of Aldehyde Dehydrogenase 1 (ALDH1A1)). Conditions: Purified ALDH1A1, NADH fluorescence, propionaldehyde substrate; series mostly up to 75.3 µM.
Aldehyde dehydrogenase 1A1 (Homo sapiens), sequence (P00352 whole entry, looked up): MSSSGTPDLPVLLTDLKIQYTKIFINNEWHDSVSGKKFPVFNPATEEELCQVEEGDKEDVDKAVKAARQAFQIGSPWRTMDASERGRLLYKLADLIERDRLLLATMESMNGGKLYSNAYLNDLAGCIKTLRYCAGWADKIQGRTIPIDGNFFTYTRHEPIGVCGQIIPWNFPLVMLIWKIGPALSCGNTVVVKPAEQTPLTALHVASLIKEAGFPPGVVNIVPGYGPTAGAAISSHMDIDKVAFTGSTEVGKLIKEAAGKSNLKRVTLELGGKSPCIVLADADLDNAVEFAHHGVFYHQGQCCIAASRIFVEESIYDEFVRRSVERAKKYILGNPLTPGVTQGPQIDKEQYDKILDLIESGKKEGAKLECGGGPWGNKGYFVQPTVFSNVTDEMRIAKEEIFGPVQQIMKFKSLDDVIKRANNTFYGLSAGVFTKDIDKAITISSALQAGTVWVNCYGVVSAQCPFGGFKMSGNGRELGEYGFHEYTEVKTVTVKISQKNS
Potency is the fitted concentration of half-maximal effect.

Row | SMILES | Potency
1 | CCCCC/C=C\C/C=C\C/C=C\CCCCCCC(=O)NCCO | inactive
2 | COc1ccc2c3c1O[C@H]1C[C@@H](O)C=C[C@@]31CCN(C)C2 | inactive
3 | OC(Cn1c2ccccc2c2ccccc21)C[n+]1ccccc1 (stereo unspecified) | inactive
4 | CCOC(=O)C1=C(C)OC(N)=C(C(=O)OC)C12C(=O)Nc1ccc(Br)cc12 (stereo unspecified) | inactive
5 | COc1cc(C(=S)N2CCOCC2)ccc1O | 18.9 µM (active)
6 | N[C@H](Cc1o[nH]c(=O)c1Cl)C(=O)O | inactive
7 | O=C(COC(=O)Cc1ccccc1)Nc1ccc(F)cc1 | inactive
8 | CCCCN1C2CCC1CC(OC(c1ccc(F)cc1)c1ccc(F)cc1)C2 (stereo unspecified) | inactive
9 | COP(=O)(NS(=O)(=O)c1ccccc1)OC | inactive
10 | O=C(O)CCn1cc(C=C2C(=O)NC(=S)NC2=O)c(-c2cccc(Br)c2)n1 | 10 µM (active)
11 | OC1/C(=C/c2ccc(C(F)(F)F)cc2)N2CCC1CC2 (stereo unspecified) | inactive
12 | CCCCC/C=C\C/C=C\C/C=C\C/C=C\CCCCCC(=O)NCCO | inactive and 14.1 µM (active)
13 | CN1[C@@H]2CC[C@H]1CC(OC(=O)c1cc(Cl)cc(Cl)c1)C2 (stereo partly specified) | inactive
14 | Fc1ccc(C(OCCN2CCN(C/C=C\c3ccccc3)CC2)c2ccc(F)cc2)cc1 | inactive
15 | CCC/C(=N\O)c1c[nH]c2ccccc12 | inactive
16 | COC(=O)N(c1ccc(OC)cc1)P1(=S)OCCC(C)O1 (stereo unspecified) | 2.24 µM (active)
17 | Cc1ccc(-c2cc(C(=O)N3CCC4(CC3)OCCO4)no2)cc1 | inactive
18 | CCCOC(=O)C1C2c3ccccc3C(c3ccccc32)C1C(=O)O (stereo unspecified) | inactive
19 | CO[C@@H]1C[C@@H](C[C@H]2CC[C@H](C)[C@@H]([C@@H](C)C(=O)O)O2)O[C@]2(O[C@](C)([C@H]3CC[C@@](C)(C4OC([C@H]5O[C@@](O)(CO)[C@H](C)C[C@@H]5C)C[C@@H]4C)O3)C[C@H]2C)[C@@H]1C (stereo partly specified) | inactive
20 | CN1C2CC3CC1C(O3)C2O (stereo unspecified) | inactive
21 | CCNc1nc2[nH]c(=O)c3c(c2s1)OC(N)=C(C#N)C3c1cccs1 (stereo unspecified) | inactive
22 | CC(C)(C)CC(=O)Nc1nnc(SCC(=O)NCc2cccs2)s1 | 17.8 µM (active)
23 | C=CCN1CCC23c4c5ccc(O)c4O[C@H]2C(=O)CC[C@@]3(O)C1C5 (stereo partly specified) | inactive
24 | CC(=O)CC(C)C | 12.6 µM (active)
25 | CCOc1ccc(C2SCC(=O)Nc3c2c(C)nn3C2CCOC(C)(C)C2)cc1 (stereo unspecified) | inactive
26 | BrC1C(Br)C(Br)C(Br)C(Br)C1Br (stereo unspecified) | 20 µM (active)

Row | SMILES | Potency
27 | CC(C)(O)c1[se]c2ccccc2c1I | inactive
28 | N[C@H](C(=O)O)c1cc(=O)[nH]o1 | inactive
29 | C[C@@]12CC[C@H]3[C@@H](CC[C@]4(O)C[C@H](O)CC[C@@]34C=O)[C@]1(O)CC[C@@H]2C1=CC(=O)OC1 | inactive
30 | O=C(CCN1CCCCC1)NCC(=O)Nc1ccc(Br)cc1C(=O)c1ccccc1 | inactive
31 | O=c1[nH]c(=O)n(Cc2ccccc2)c(O)c1/C=N/Nc1c(F)c(F)c(F)c(F)c1F | inactive
32 | CC(=O)Cc1ccc(OC(C)C)cc1 | inactive
33 | N#CC1=C(N)Oc2c(c(=O)oc3ccccc23)C1c1ccccc1OC(=O)c1cccs1 (stereo unspecified) | inactive
34 | COc1ccc(C(=O)C2CCCN(Cc3ccc(C)s3)C2)cc1OC (stereo unspecified) | inactive
35 | CC1=CC(=O)C2=C(C)C[C@H](O)[C@H]3[C@H](C)C(=O)O[C@@H]3C12 (stereo partly specified) | inactive
36 | c1ccc(CN2CC[C@@]3(CCCNC3)C2)cc1 | inactive
37 | N#Cc1ccc(Cn2cc(C(=O)c3ccco3)c3ccccc32)cc1 | inactive
38 | CN(C)c1nc(N(C)C)nc(N(C#N)CCCl)n1 | 6.31 µM (active)
39 | CCN1C[C@@]2(COC)CC[C@H](OC)[C@]34[C@@H]1[C@]1(OCO[C@@]15C[C@@H](OC)C1C[C@H]3[C@H]5[C@@H]1OC)[C@H](O)[C@@H]24 | inactive
40 | ClCCBr | inactive
41 | CCCCC/C=C\C/C=C\C/C=C\C=C\[C@H](CCCC(=O)O)OO | inactive
42 | ClC(Cl)=C(Cl)C(Cl)=C(Cl)Cl | inactive
43 | CNC(=O)N(C)c1nnc(C(C)(C)C)s1 | inactive
44 | COc1ccc(CCn2c(O)c(C=NC3CC3)c(=O)[nH]c2=O)cc1OC | inactive
45 | COP(=O)(OC)C(NC(=O)c1ccc(C)cc1)C(Cl)(Cl)Cl (stereo unspecified) | inactive
46 | Cc1ccsc1C(=O)C1CCCN(Cc2ccc(O)cc2)C1 (stereo unspecified) | inactive
47 | COC(=O)CN1C(=O)C2(C(C(=O)OC)=C(N)Oc3ccccc32)C2=C1CC(C)(C)CC2=O (stereo unspecified) | 1 µM (active)
48 | Cc1nc2nc(C)c(CCC(=O)N3CCC4(CC3)OCCO4)c(C)n2n1 | inactive
49 | Cc1ccc(NN=C2C(=O)OC(C)(C)OC2=O)c(C)c1 | 10 µM (active)
50 | O=C1NC(=O)N(c2ccc(F)cc2)C(=O)/C1=C/c1ccc2c(c1)CCCN2Cc1ccccc1 | 0.158 µM (active)
51 | CCOC(=O)CC1=C(C(=O)OCC)C2(C(=O)N1)C(C(=O)OC)=C(N)Oc1ccccc12 (stereo unspecified) | inactive
